Assay results taken from PubChem BioAssay AID1159580 (chemical genetic matrix, 2015).
About 2,000 (36%) of roughly 5,500 compounds were called active. Not shown: some 18% with an inconclusive outcome. No stated cut-off is given here; in the data, active means normalized growth mostly below about 0.91 (no sharp cut-off); inconclusive means no clear call, values can overlap the other calls; inactive means mostly above about 0.92. The list shows a part of the results.

Assay: chemical genetic growth profiling, strain panel (AID 1159580);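 further: tested at 20 µM; growth read once vehicle control cultures reached saturation at 30 °C; 1 = growth at the plate median or of vehicle wells; lower values mean less growth of the strain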
Settings: growth OD

Measured: normalized growth

CC(=O)OC[C@@]1(O)C[C@@]23CCC4c5ccoc5CC[C@]4(C)C2CC[C@@H]1C3 (some centres not stated)
active: S. cerevisiae deletion strains, locus YKL009W, strain mrt4, active compounds read low 0.868 | S. cerevisiae deletion strains, locus YLR039C, strain RIC1, active compounds read low 0.661 | S. cerevisiae deletion strains, locus YLR262C, strain YPT6 (second series), active compounds read low 0.817 | S. cerevisiae deletion strains, locus YLR342W, strain FKS1 (second series), active compounds read low 0.775 | S. cerevisiae deletion strains, locus YML032C, strain rad52, active compounds read low 0.884 | S. cerevisiae deletion strains, locus YNL298W, strain CLA4, active compounds read low 0.891 | S. cerevisiae deletion strains, locus YNL307C, strain MCK1, active compounds read low 0.778 | S. cerevisiae deletion strains, locus YOR184W, strain ser1, active compounds read low 0.69
inactive: S. cerevisiae deletion strains, locus YJR075W, strain HOC1, active compounds read low 1.01 | S. cerevisiae deletion strains, locus YKL068W, active compounds read low 0.969 | S. cerevisiae deletion strains, locus YKL085W, strain MDH1 (second series), active compounds read low 0.967 | S. cerevisiae deletion strains, locus YKL085W, strain MDH1, active compounds read low 0.967 | S. cerevisiae deletion strains, locus YKL160W, strain elf1, active compounds read low 0.978 | S. cerevisiae deletion strains, locus YKL190W, strain CNB1, active compounds read low 0.986 | S. cerevisiae deletion strains, locus YKR001C, strain vps1, active compounds read low 0.942 | S. cerevisiae deletion strains, locus YKR026C, strain gcn3, active compounds read low 1.01 | S. cerevisiae deletion strains, locus YKR091W, strain srl3, active compounds read low 1 | S. cerevisiae deletion strains, locus YLL001W, strain dnm1, active compounds read low 0.974 | S. cerevisiae deletion strains, locus YLL026W, active compounds read low 1.02 | S. cerevisiae deletion strains, locus YLL041C, strain sdh2, active compounds read low 1.02 | S. cerevisiae deletion strains, locus YLR027C, strain aat2, active compounds read low 1.01 | S. cerevisiae deletion strains, locus YLR058C, strain SHM2, active compounds read low 0.973 | S. cerevisiae deletion strains, locus YLR102C, strain apc9, active compounds read low 0.973 | S. cerevisiae deletion strains, locus YLR113W, strain HOG1, active compounds read low 0.901 | S. cerevisiae deletion strains, locus YLR221C, strain rsa3, active compounds read low 0.968 | S. cerevisiae deletion strains, locus YLR258W, strain gsy2, active compounds read low 0.99 | S. cerevisiae deletion strains, locus YLR262C, strain YPT6, active compounds read low 0.624 | S. cerevisiae deletion strains, locus YLR268W, strain sec22, active compounds read low 0.987 | S. cerevisiae deletion strains, locus YLR320W, strain mms22, active compounds read low 0.945 | S. cerevisiae deletion strains, locus YLR330W, strain CHS5, active compounds read low 0.969 | S. cerevisiae deletion strains, locus YLR342W, strain FKS1, active compounds read low 1.01 | S. cerevisiae deletion strains, locus YLR357W, strain rsc2, active compounds read low 0.963 | S. cerevisiae deletion strains, locus YLR370C, strain arc18, active compounds read low 1 | S. cerevisiae deletion strains, locus YLR371W, strain rom2, active compounds read low 0.96 | S. cerevisiae deletion strains, locus YLR384C, strain iki3, active compounds read low 1.03 | S. cerevisiae deletion strains, locus YLR418C, strain cdc73, active compounds read low 0.983 | S. cerevisiae deletion strains, locus YML016C, strain PPZ1, active compounds read low 0.978 | S. cerevisiae deletion strains, locus YML120C, strain ndi1, active compounds read low 1.01 | S. cerevisiae deletion strains, locus YML124C, strain tub3, active compounds read low 0.98 | S. cerevisiae deletion strains, locus YMR058W, strain fet3, active compounds read low 0.952 | S. cerevisiae deletion strains, locus YMR078C, strain ctf18, active compounds read low 0.965 | S. cerevisiae deletion strains, locus YMR125W, strain sto1, active compounds read low 0.988 | S. cerevisiae deletion strains, locus YMR129W, active compounds read low 1.02 | S. cerevisiae deletion strains, locus YMR205C, strain PFK2, active compounds read low 0.981 | S. cerevisiae deletion strains, locus YMR223W, strain ubp8, active compounds read low 0.905 | S. cerevisiae deletion strains, locus YMR231W, strain pep5, active compounds read low 1.01 | S. cerevisiae deletion strains, locus YMR263W, strain SAP30, active compounds read low 0.985 | S. cerevisiae deletion strains, locus YMR307W, strain GAS1, active compounds read low 0.779 | S. cerevisiae deletion strains, locus YNL067W, strain RPL9B, active compounds read low 0.963 | S. cerevisiae deletion strains, locus YNL071W, strain lat1, active compounds read low 0.964 | S. cerevisiae deletion strains, locus YNL128W, strain TEP1, active compounds read low 0.997 | S. cerevisiae deletion strains, locus YNL153C, strain GIM3, active compounds read low 0.992 | S. cerevisiae deletion strains, locus YNL183C, strain NPR1, active compounds read low 0.877 | S. cerevisiae deletion strains, locus YNL209W, strain ssb2, active compounds read low 1.02 | S. cerevisiae deletion strains, locus YNL233W, strain BNI4, active compounds read low 0.947 | S. cerevisiae deletion strains, locus YNL248C, strain rpa49, active compounds read low 0.96 | S. cerevisiae deletion strains, locus YNL250W, strain rad50, active compounds read low 0.976 | S. cerevisiae deletion strains, locus YNL271C, strain bni1, active compounds read low 0.975 | S. cerevisiae deletion strains, locus YNL322C, strain KRE1 (second series), active compounds read low 1.03 | S. cerevisiae deletion strains, locus YNL322C, strain KRE1, active compounds read low 0.997 | S. cerevisiae deletion strains, locus YNR049C, strain mso1, active compounds read low 1.01 | S. cerevisiae deletion strains, locus YNR052C, strain pop2, active compounds read low 0.938 | S. cerevisiae deletion strains, locus YOL006C, strain TOP1, active compounds read low 1.11 | S. cerevisiae deletion strains, locus YOL012C, strain htz1 1.41 | S. cerevisiae deletion strains, locus YOL147C, strain pex11, active compounds read low 0.971 | S. cerevisiae deletion strains, locus YOR001W, strain rrp6, active compounds read low 0.985 | S. cerevisiae deletion strains, locus YOR061W, strain CKA2, active compounds read low 0.952 | S. cerevisiae deletion strains, locus YOR069W, strain VPS5, active compounds read low 0.981 | S. cerevisiae deletion strains, locus YOR070C, strain gyp1, active compounds read low 1.01 | S. cerevisiae deletion strains, locus YOR080W, strain dia2, active compounds read low 1.02 | S. cerevisiae deletion strains, locus YOR083W, strain WHI5, active compounds read low 0.978 | S. cerevisiae deletion strains, locus YOR106W, strain vam3, active compounds read low 0.998 | S. cerevisiae deletion strains, locus YOR136W, strain idh2, active compounds read low 0.95 | S. cerevisiae deletion strains, locus YOR144C, strain elg1, active compounds read low 0.97 | S. cerevisiae deletion strains, locus YOR231W, strain MKK1, active compounds read low 0.872 | S. cerevisiae deletion strains, locus YOR265W, strain rbl2, active compounds read low 1.01 | S. cerevisiae deletion strains, locus YOR270C, strain vph1, active compounds read low 1.21 | S. cerevisiae deletion strains, locus YOR290C, strain snf2, active compounds read low 0.927 | S. cerevisiae deletion strains, locus YOR316C, strain cot1, active compounds read low 0.966 | S. cerevisiae deletion strains, locus YPL051W, strain arl3, active compounds read low 0.967 | S. cerevisiae deletion strains, locus YPL055C, strain LGE1, active compounds read low 0.954 | S. cerevisiae deletion strains, locus YPL078C, strain atp4, active compounds read low 0.931 | S. cerevisiae deletion strains, locus YPL106C, strain sse1, active compounds read low 0.99 | S. cerevisiae deletion strains, locus YPL240C, strain hsp82, active compounds read low 1.01 | S. cerevisiae deletion strains, locus YPL241C, strain CIN2, active compounds read low 0.978 | S. cerevisiae deletion strains, locus YPL256C, strain CLN2, active compounds read low 0.927 | S. cerevisiae deletion strains, locus YPR119W, strain clb2, active compounds read low 0.967 | S. cerevisiae deletion strains, locus YPR141C, strain kar3, active compounds read low 0.989 | S. cerevisiae deletion strains, locus YPR163C, strain tif3, active compounds read low 0.962 | S. cerevisiae deletion strains, locus YPR167C, strain met16, active compounds read low 0.978 | S. cerevisiae deletion strains, strain wtn01, active compounds read low 0.948 | S. cerevisiae strains, strain wild type, active compounds read low 0.964
